Several values for one entry are separate records, joined by “and”; a condition that tells them apart may be missing. Equal values may be shown once. Results filed as inconclusive are left out. Activity calls are given as the source filed them. Unless noted, calls come from the whole dose curve; as a rule, active = well fitted curve in the direction sought with a large enough effect in the repeat runs; inconclusive = weak or mixed curves; inactive = no such curve, though single readings can be large; an effect the other way counts as inactive or inconclusive.
Tests used:
[1] = qHTS assay to identify aromatase inhibitors - cell viability counter screen (AID 743084);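 note: cells stimulated with testosterone during compound exposure; nearly all actives have a fitted effect of over 55% in size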
[2] = target: Aryl hydrocarbon receptor (Homo sapiens) (UniProt P35869); test: qHTS assay to identify small molecule that activate the aryl hydrocarbon receptor (AhR) signaling pathway (AID 743085); note: nearly all actives have a fitted effect of over 15% in size; note: potency is the fitted concentration of half-maximal effect;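 for activation: HG2L7.5c1 human HepG2 liver cells with stably integrated DRE-driven firefly reporter; series mostly up to about 70 µM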
Sequence of Aryl hydrocarbon receptor (Homo sapiens) (P35869 whole entry, looked up): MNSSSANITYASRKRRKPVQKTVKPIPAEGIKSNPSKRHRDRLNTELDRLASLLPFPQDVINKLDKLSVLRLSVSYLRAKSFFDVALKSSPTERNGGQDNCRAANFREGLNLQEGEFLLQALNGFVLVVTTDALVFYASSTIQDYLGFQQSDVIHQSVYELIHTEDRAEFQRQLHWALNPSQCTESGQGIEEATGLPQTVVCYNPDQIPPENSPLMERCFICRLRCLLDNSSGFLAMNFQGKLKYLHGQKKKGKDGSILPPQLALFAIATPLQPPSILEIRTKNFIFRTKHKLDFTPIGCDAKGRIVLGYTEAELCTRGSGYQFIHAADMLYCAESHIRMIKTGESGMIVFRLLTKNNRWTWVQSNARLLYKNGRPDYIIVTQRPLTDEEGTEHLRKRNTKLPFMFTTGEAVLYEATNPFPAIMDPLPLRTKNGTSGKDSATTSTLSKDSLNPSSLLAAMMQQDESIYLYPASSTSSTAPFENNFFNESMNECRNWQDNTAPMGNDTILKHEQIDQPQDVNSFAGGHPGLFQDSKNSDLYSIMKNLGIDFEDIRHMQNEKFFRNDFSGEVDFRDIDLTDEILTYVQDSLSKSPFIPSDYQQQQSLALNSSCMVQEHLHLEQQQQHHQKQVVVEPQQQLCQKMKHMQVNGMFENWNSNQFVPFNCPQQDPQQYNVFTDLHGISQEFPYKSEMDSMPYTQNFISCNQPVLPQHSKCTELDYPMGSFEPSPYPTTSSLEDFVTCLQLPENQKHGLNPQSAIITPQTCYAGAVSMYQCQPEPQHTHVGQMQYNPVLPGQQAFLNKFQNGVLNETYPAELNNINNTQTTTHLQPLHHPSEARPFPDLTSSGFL
Outline: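 Compounds were tested in HepG2 hepatocellular carcinoma cells harbouring a stably integrated luciferase gene under control of 20 DREs. Increased reporter signal after 24 h treatment at 37C was taken as AhR activation.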

[3] = target: Peroxisome proliferator-activated receptor gamma (Homo sapiens) (UniProt P37231); test: qHTS assay to identify small molecule agonists of the peroxisome proliferator-activated receptor gamma (PPARg) signaling pathway (AID 743094; active = well fitted activation curve with a large enough effect in the signal ratio in the repeat runs, not every such curve was filed as active; the % refers to the signal ratio)
Sequence of Peroxisome proliferator-activated receptor gamma (Homo sapiens) (P37231 whole entry, looked up): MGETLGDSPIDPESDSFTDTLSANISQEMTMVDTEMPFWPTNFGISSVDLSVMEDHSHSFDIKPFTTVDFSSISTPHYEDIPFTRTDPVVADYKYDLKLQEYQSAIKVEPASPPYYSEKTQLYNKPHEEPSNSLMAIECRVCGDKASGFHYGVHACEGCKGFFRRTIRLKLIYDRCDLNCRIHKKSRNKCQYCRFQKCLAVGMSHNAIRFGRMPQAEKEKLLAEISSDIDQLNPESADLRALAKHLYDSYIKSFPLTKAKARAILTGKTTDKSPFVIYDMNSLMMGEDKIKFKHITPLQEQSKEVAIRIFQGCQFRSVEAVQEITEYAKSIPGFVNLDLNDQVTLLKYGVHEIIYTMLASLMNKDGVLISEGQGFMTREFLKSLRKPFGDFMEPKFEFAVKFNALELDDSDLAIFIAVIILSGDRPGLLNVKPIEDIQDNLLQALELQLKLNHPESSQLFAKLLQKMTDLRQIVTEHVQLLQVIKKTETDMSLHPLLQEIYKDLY
Outline: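 HEK293H PPARg-bla cells, 5 h settle at 37C/5% CO2; compound (DMSO) 17 h, 37C; B/G FRET substrate 1 h RT; fluorescence intensity read-out. qHTS format.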

[4] = target: Peroxisome proliferator-activated receptor gamma (Homo sapiens) (UniProt P37231); test: qHTS assay to identify small molecule antagonists of the peroxisome proliferator-activated receptor gamma (PPARg) signaling pathway (AID 743191; calls by dose curve; note: series mostly up to about 63 µM; nearly all actives have a fitted effect of over 30% in size)
Outline: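 GeneBLAzer PPARg UAS-bla HEK293H cells, 5 h post-plating, exposed to compounds 17 h at 37C. LiveBLAzer B/G FRET substrate added for 1 h at room temperature; beta-lactamase reporter read by fluorescence intensity.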

[5] = qHTS assay to identify small molecule antagonists of the peroxisome proliferator-activated receptor gamma (PPARg) signaling pathway - cell viability counter screen (AID 743194); details: Potency: co-treated with 50 nM rosiglitazone unless noted; note: nearly all actives have a fitted effect of over 55% in size
Outline: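 Cytotoxicity counter screen in PPARg-bla HEK293H cells, same wells as reporter assay. Compounds plus 50 nM rosiglitazone (final) for 17 h at 37 C, then viability read by CellTiter-Glo luminescence.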

[6] = qHTS assay for small molecule agonists of the antioxidant response element (ARE) signaling pathway (AID 743202; active = well fitted activation curve with a large enough effect in the signal ratio in the repeat runs, not every such curve was filed as active; the % refers to the signal ratio)
Outline: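 HepG2 ARE-bla cells; 16 h treatment at 37 C; FRET-based beta-lactamase fluorescence read after 2 h substrate incubation at room temperature.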

[7] = qHTS assay for small molecule agonists of the antioxidant response element (ARE) signaling pathway - cell viability counter screen (AID 743203; calls by dose curve; note: nearly all actives have a fitted effect of over 55% in size)
Outline: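 Luminescence read-out (CellTiter-Glo, 30 min at room temperature) measured cell viability in the same wells as the ARE beta-lactamase reporter. HepG2 ARE-bla cells were treated with compounds for 16 hrs at 37C/5% CO2.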

[8] = qHTS assay for small molecule activators of the heat shock response signaling pathway - cell viability counter screen (AID 743209); note: nearly all actives have a fitted effect of over 50% in size
Outline: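 HSE-bla HeLa; 1500 cells/well; overnight 37 C, 5% CO2; compound 5 h 37 C; LiveBLAzer B/G substrate 2.5 h RT; CellTiter-Glo 30 min RT; luminescence.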

[9] = qHTS assay for small molecule activators of the heat shock response signaling pathway (AID 743210; active = well fitted activation curve with a large enough effect in the signal ratio in the repeat runs, with a control signal flat, not every such curve was filed as active; the % refers to the signal ratio;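 note: HeLa cells with beta-lactamase reporter driven by heat shock elements; series mostly up to about 63 µM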)
Outline: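 Following overnight attachment, HSE-bla HeLa cells received test compounds for 5 h at 37 C; beta-lactamase activity was then detected via FRET substrate fluorescence.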

[10] = qHTS assay to identify small molecule agonists of the peroxisome proliferator-activated receptor delta (PPARd) signaling pathway - cell viability counter screen (AID 743211); note: nearly all actives have a fitted effect of over 55% in size
Outline: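 Counter screen for cytotoxicity run in parallel with the PPARd reporter screen. Beta-lactamase reporter HEK293H cells exposed to compounds 17 h; ATP-based CellTiter-Glo luminescence quantified viability.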

[11] = target: Bile acid receptor (Homo sapiens) (UniProt Q96RI1); test: qHTS assay to identify small molecule antagonists of the farnesoid-X-receptor (FXR) signaling pathway (AID 743217; active = well fitted inhibition curve with a large enough effect in the signal ratio in the repeat runs, not every such curve was filed as active; the % refers to the signal ratio)
Sequence of Bile acid receptor (Homo sapiens) (Q96RI1 whole entry, looked up): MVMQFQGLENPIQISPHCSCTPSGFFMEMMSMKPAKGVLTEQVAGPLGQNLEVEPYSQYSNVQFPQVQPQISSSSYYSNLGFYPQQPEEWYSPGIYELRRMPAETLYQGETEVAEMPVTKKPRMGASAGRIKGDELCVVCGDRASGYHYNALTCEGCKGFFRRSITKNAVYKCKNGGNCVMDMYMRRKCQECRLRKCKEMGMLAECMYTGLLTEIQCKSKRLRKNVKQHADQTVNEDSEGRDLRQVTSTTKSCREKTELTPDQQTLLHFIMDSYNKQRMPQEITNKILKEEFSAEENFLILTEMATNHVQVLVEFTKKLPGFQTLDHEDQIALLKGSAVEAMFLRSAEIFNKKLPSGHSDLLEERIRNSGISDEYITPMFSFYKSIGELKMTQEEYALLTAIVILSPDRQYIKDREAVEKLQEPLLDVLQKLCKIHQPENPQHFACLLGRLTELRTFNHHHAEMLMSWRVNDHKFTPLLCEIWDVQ
Outline: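 Read-out: beta-lactamase FRET fluorescence (LiveBLAzer B/G substrate, 2 h, room temperature) in GeneBLAzer FXR-UAS-bla HEK 293T cells. Compounds were co-dosed with 50 uM chenodeoxycholic acid (final) and incubated 16 h at 37 °C.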

[12] = qHTS assay to identify small molecule agonists of the farnesoid-X-receptor (FXR) signaling pathway - cell viability counter screen (AID 743218); note: nearly all actives have a fitted effect of over 45% in size
Outline: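 Luminescence from CellTiter-Glo, read after 30 min at RT, reports viability of GeneBLAzer FXR-UAS-bla HEK 293T cells treated 16 h with compounds in the wells used for the beta-lactamase reporter.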

[13] = target: Bile acid receptor (Homo sapiens) (UniProt Q96RI1); test: qHTS assay to identify small molecule agonists of the farnesoid-X-receptor (FXR) signaling pathway (AID 743220; active = well fitted activation curve with a large enough effect in the signal ratio in the repeat runs, not every such curve was filed as active; the % refers to the signal ratio)
Outline: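 FXR-UAS-bla HEK 293T cells carrying a UAS-driven beta-lactamase reporter were plated for 5 h at 37C/5% CO2, then exposed to DMSO-dissolved Tox21 10K compounds for 16 h at 37C. A LiveBLAzer B/G FRET substrate was loaded for 2 h at room temperature before fluorescence reading.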

[14] = qHTS assay to identify small molecule antagonists of the farnesoid-X-receptor (FXR) signaling pathway - cell viability counter screen (AID 743221; active = well fitted cell-killing curve with a large enough effect in the repeat runs, not every such curve was filed as active; note: nearly all actives have a fitted effect of over 50% in size)
Outline: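 Multiplexed counter screen: viability of FXR-bla HEK 293T cells under agonist stimulation by chenodeoxycholic acid (50 uM, final) and test compound for 16 h at 37 C, measured by CellTiter-Glo luminescence in the reporter wells.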

[15] = target: Vitamin D3 receptor (Homo sapiens) (UniProt P11473); test: qHTS assay to identify small molecule agonists of the vitamin D receptor (VDR) signaling pathway (AID 743222; calls by dose curve)
Sequence of Vitamin D3 receptor (Homo sapiens) (P11473 whole entry, looked up): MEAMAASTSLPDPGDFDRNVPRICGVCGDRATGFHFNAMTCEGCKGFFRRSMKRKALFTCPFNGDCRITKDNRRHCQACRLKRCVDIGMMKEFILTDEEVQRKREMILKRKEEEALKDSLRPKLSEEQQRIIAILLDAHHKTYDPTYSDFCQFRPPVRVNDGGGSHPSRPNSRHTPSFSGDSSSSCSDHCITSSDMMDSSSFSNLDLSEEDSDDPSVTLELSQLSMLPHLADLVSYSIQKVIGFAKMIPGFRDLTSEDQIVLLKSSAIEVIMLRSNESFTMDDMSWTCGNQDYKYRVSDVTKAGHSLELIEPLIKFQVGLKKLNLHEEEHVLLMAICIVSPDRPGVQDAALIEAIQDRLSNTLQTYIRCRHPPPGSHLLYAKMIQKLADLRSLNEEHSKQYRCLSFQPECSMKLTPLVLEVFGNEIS
Outline: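 Beta-lactamase reporter readout (LiveBLAzer B/G FRET, 2 h RT) in VDR-bla cells after 16 h compound treatment at 37C, 5% CO2; cells pre-incubated 4 h before pin transfer of DMSO solutions.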

[16] = target: Vitamin D3 receptor (Homo sapiens) (UniProt P11473); test: qHTS assay to identify small molecule antagonists of the vitamin D receptor (VDR) signaling pathway (AID 743223; active = well fitted inhibition curve with a large enough effect in the signal ratio in the repeat runs, not every such curve was filed as active; the % refers to the signal ratio)
Outline: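 Cells carrying a VDR-driven beta-lactamase reporter (VDR-bla) were co-treated with compound and 3 nM final 1alpha,25-dihydroxyvitamin D3 for 16 h at 37C; reporter activity was measured as FRET substrate fluorescence after 2 h at room temperature.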

[17] = target: Peroxisome proliferator-activated receptor delta (Homo sapiens) (UniProt Q03181); test: qHTS assay to identify small molecule agonists of the peroxisome proliferator-activated receptor delta (PPARd) signaling pathway (AID 743212; calls by dose curve)
Sequence of Peroxisome proliferator-activated receptor delta (Homo sapiens) (Q03181 whole entry, looked up): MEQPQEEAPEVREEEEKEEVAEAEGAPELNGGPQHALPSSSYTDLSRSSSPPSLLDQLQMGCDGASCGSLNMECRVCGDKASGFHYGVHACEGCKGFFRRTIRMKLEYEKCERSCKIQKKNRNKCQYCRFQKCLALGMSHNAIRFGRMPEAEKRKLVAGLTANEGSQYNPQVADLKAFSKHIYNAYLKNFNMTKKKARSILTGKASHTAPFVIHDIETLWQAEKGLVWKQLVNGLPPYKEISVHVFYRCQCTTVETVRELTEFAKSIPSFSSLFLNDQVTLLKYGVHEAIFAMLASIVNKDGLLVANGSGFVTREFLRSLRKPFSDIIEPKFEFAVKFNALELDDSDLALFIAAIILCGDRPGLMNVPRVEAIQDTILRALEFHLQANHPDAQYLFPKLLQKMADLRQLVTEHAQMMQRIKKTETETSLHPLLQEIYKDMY
Outline: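 Tox21 library screened in GeneBLAzer PPARd UAS-bla HEK293H cells. After compound treatment at 37 C, a FRET-based beta-lactamase substrate was applied for 2 h and fluorescence recorded.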

[18] = qHTS assay to identify small molecule antagonists of the peroxisome proliferator-activated receptor delta (PPARd) signaling pathway - cell viability counter screen (AID 743213); note: nearly all actives have a fitted effect of over 50% in size
Outline: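 PPARd-bla HEK293H cells (3000/well) got compound plus 300 nM L165041 agonist for 17 h at 37 C. Viability in the same wells came from CellTiter-Glo luminescence after 30 min at room temperature.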

[19] = target: Peroxisome proliferator-activated receptor delta (Homo sapiens) (UniProt Q03181); test: qHTS assay to identify small molecule antagonists of the peroxisome proliferator-activated receptor delta (PPARd) signaling pathway (AID 743215; active = well fitted inhibition curve with a large enough effect in the signal ratio in the repeat runs, not every such curve was filed as active; the % refers to the signal ratio;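 note: cells stimulated with agonist L165041 at 300 nM final during compound exposure; series mostly up to about 62 µM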)
Outline: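 HEK293H GeneBLAzer PPARd UAS-bla reporter cells; cpd + L165041 300 nM final, 17 h 37 C; LiveBLAzer B/G FRET substrate 2 h RT; fluorescence intensity read-out. Antagonist mode.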

[20] = qHTS assay to identify small molecule that activate the aryl hydrocarbon receptor (AhR) signaling pathway - cell viability counter screen (AID 743086);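 note: HepG2 liver cells carrying the AhR DRE luciferase reporter; series mostly up to about 70 µM; nearly all actives have a fitted effect of over 45% in size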
Outline: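 HepG2-AhR-luc (HG2L7.5c1) cells, 4000/well, treated 24 h at 37 C with compound; viability measured as CellTiter-Fluor fluorescence after 30 min in the same wells as the luciferase read.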

Measured: Potency

COc1ccc([C@@H]2CC(=O)c3c(O)cc(O[C@@H]4O[C@H](CO[C@@H]5O[C@@H](C)[C@H](O)[C@@H](O)[C@H]5O)[C@@H](O)[C@H](O)[C@H]4O)cc3O2)cc1OC
not listed: [17] | [18] | [19] | [20]
inactive: all other assays above

O=C(O)C1=NN(c2ccc(S(=O)(=O)O)cc2)C(=O)C1
not listed: [4] | [11] | [13] | [15] | [16] | [20]
inactive: all other assays above

CCCCCCCCC(=O)O
inactive: [1] | [2] | [20] | [5] | [6] | [7] | [10] | [17] | [19] | [12] | [14]

CCN(CC)CCNC(=O)c1ccc(N)cc1
inactive: [1] | [2] | [20] | [5] | [6] | [7] | [10] | [12] | [14]

NC1CCCCC1N (stereo not drawn)
not listed: [3] | [4] | [9] | [17] | [19]
inactive: all other assays above

CCc1cccc(CC)c1N
not listed: [3] | [4] | [11] | [13] | [15] | [16] | [18]
inactive: all other assays above

OC1CCCCC1
not listed: [3] | [4] | [11] | [13]
inactive: all other assays above

O=c1c(O)c(-c2ccc(O)c(O)c2)oc2cc(O)cc(O)c12
active: [2] 61.2 µM and 54.9 µM and 61.1 µM
not listed: [4] | [9] | [11] | [13] | [17] | [19] | [20]
inactive: all other assays above

O=C1C(N(CO)C(=O)NCO)N(CO)C(=O)N1CO (stereo not drawn)
not listed: [3] | [4] | [8] | [11] | [13] | [17] | [18] | [19]
inactive: all other assays above

CC(C)=CCC/C(C)=C/C=O
not listed: [6] | [9] | [11] | [13] | [18] | [20]
inactive: all other assays above
